Records with an inconclusive call do not appear. Active and inactive are the calls of the source. The calls were made as follows, unless noted: active = hit-call score of the fitted dose curve at least 0.9, where 1 is the maximum; inconclusive = response in the unintended direction; inactive = score below 0.9.
Key:
[1] = biological target: Estrogen-related receptor gamma (Homo sapiens) (UniProt P62508); experiment: ATG_ERRg_TRANS: Attagene TRANS-FACTORIAL HepG2 Assay for human Estrogen-Related Receptor gamma (ERRg) (AID 2282977); settings: HepG2 Attagene TRANS reporter, ERRg transactivation;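 also: hits increase reporter signal over DMSO so potencies reflect activators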
Method in brief: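 Transfect HepG2 with multiple GAL4-UAS reporter transcription units; dose chemicals 24 h; isolate RNA, reverse-transcribe with oligo(dT), PCR-amplify, label with 6-FAM, digest with HpaI; size fragments by capillary electrophoresis. DMSO serves as negative control.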

[2] = biological target: Bile acid receptor (Homo sapiens) (UniProt Q96RI1); experiment: ATG_FXR_TRANS: Attagene TRANS-FACTORIAL HepG2 Assay for Farnesoid X Receptor (FXR) (AID 2282979); settings: HepG2 Attagene TRANS FXR-GAL4 reporter transcription;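 also: hits raise reporter mRNA above DMSO so AC50 marks FXR activation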
Method in brief: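 HepG2 cells were transiently transfected with GAL4-UAS reporters driven by chimeric NR-Gal4 proteins and dosed for 24 h. Reporter mRNA was quantified by RT-PCR, fluorescent labelling, HpaI digestion and capillary electrophoresis, with gain of signal scored versus DMSO.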

[3] = biological target: Oxysterols receptor LXR-beta (Homo sapiens) (UniProt P55055); experiment: ATG_LXRb_TRANS: Attagene TRANS-FACTORIAL HepG2 Assay for human Liver X Receptor beta (LXRb) (AID 2282981); settings: HepG2 Attagene TRANS GAL4-LXRb reporter, mRNA
Method in brief: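 Transient transfection HepG2 (multiplexed RTUs, GAL4-UAS); NR-Gal4 chimera; 24 h exposure; RNA → RT-PCR → 6-FAM primer extension → HpaI → CE; increase vs DMSO.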

[4] = biological target: Hepatocyte nuclear factor 4-alpha (Homo sapiens) (UniProt P41235); experiment: ATG_HNF4a_TRANS: Attagene TRANS-FACTORIAL HepG2 Assay for human Hepatocyte Nuclear Factor 4 alpha (HNF4a) (AID 2282982); settings: HepG2 HNF4a transactivation reporter, mRNA readout
Method in brief: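 Readout is fluorescent reporter-transcript fragments resolved by capillary electrophoresis after RT-PCR from HepG2 cells dosed for 24 h. Cells carried transfected GAL4-UAS reporter constructs measuring exogenous NR-GAL4 chimera activity; DMSO served as baseline.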

[5] = biological target: Transcriptional activator Myb (Homo sapiens) (UniProt P10242); experiment: ATG_Myb_CIS: Attagene CIS-FACTORIAL HepG2 Assay for human Myeloblastosis (Myb) Proto-Oncogene Transcription Factor (AID 2282986; active = hit-call score of the fitted dose curve at least 0.9, where 1 is the maximum; inactive = score below 0.9); settings: HepG2 Attagene CIS-FACTORIAL Myb reporter transcription; actives raise or lower the signal
Method in brief: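 HepG2, transient MRTU transfection (cis-element promoters, endogenous TF activity), 24 h compound exposure. Readout: reporter mRNA via RT-PCR, 6-FAM labeling, HpaI digest, capillary electrophoresis. Gain/loss fit vs DMSO.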

[6] = ATG_M_06_TRANS: Attagene TRANS-FACTORIAL HepG2 Assay for M06 Transcription Factor (Internal Marker) (AID 2282983); settings: HepG2 Attagene TRANS M06 internal marker reporter
Method in brief: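 HepG2 cells transiently transfected with GAL4-UAS multiple reporter units, dosed 24 h. Reporter RNA reverse-transcribed, PCR-amplified, 6-FAM-labeled, HpaI-digested and quantified by capillary electrophoresis; this internal-marker signal fitted upward relative to DMSO.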

[7] = ATG_M_32_TRANS: Attagene TRANS-FACTORIAL HepG2 Assay for M32 Transcription Factor (Internal Marker) (AID 2282984); settings: HepG2 Attagene TRANS M32 internal marker reporter;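 also: transcript level of a background control reporter unit measured by RT-PCR and capillary electrophoresis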
Method in brief: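 Measures reporter mRNA induction in human HepG2 liver cells after 24 h chemical treatment. Transcripts from transiently transfected GAL4-UAS reporter units are amplified, fluorescently labelled and sized by capillary electrophoresis; gain of signal relative to DMSO.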

[8] = biological target: Glucocorticoid receptor (Homo sapiens) (UniProt P04150); experiment: ATG_GR_TRANS: Attagene TRANS-FACTORIAL HepG2 Assay for human Glucocorticoid Receptor (GR) (AID 2282978); settings: HepG2 Attagene TRANS GR reporter, mRNA transcription;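 also: activators score as hits since higher reporter transcript over DMSO is fitted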
Method in brief: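 Transient MRTU transfection of HepG2 (GAL4-UAS reporters, exogenous NR-GAL4 chimeras), 24 h dosing. Readout: reporter transcript via RT-PCR + capillary electrophoresis fluorescence. Positive direction vs DMSO baseline.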

[9] = biological target: Oxysterols receptor LXR-alpha (Homo sapiens) (UniProt Q13133); experiment: ATG_LXRa_TRANS: Attagene TRANS-FACTORIAL HepG2 Assay for human Liver X Receptor alpha (LXRa) (AID 2282980); settings: HepG2 Attagene TRANS reporter, LXRa transactivation
Method in brief: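 HepG2 cells transiently transfected with GAL4-UAS reporter units for chimeric NR-Gal4 proteins, exposed to chemicals for 24 h. Reporter mRNA quantified by RT-PCR and capillary electrophoresis; gain of signal fitted relative to DMSO.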

[10] = biological target: Nuclear receptor subfamily 4 group A member 2 (Homo sapiens) (UniProt P43354); experiment: ATG_NURR1_TRANS: Attagene TRANS-FACTORIAL HepG2 Assay for human Nuclear Receptor Related Protein 1 (NURR1) (AID 2282985); settings: HepG2 Attagene TRANS reporter, mRNA readout
Method in brief: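 Transient transfection of HepG2, human liver cells, with multiple GAL4-UAS reporter transcription units. Cells dosed 24 h, RNA isolated, reverse-transcribed, PCR-amplified, FAM-labelled, HpaI-digested, sized by capillary electrophoresis. DMSO served as negative control.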

Measured: AC50

Glucocorticoid receptor (Homo sapiens), sequence (P04150 whole entry, looked up, the tested form may be a part): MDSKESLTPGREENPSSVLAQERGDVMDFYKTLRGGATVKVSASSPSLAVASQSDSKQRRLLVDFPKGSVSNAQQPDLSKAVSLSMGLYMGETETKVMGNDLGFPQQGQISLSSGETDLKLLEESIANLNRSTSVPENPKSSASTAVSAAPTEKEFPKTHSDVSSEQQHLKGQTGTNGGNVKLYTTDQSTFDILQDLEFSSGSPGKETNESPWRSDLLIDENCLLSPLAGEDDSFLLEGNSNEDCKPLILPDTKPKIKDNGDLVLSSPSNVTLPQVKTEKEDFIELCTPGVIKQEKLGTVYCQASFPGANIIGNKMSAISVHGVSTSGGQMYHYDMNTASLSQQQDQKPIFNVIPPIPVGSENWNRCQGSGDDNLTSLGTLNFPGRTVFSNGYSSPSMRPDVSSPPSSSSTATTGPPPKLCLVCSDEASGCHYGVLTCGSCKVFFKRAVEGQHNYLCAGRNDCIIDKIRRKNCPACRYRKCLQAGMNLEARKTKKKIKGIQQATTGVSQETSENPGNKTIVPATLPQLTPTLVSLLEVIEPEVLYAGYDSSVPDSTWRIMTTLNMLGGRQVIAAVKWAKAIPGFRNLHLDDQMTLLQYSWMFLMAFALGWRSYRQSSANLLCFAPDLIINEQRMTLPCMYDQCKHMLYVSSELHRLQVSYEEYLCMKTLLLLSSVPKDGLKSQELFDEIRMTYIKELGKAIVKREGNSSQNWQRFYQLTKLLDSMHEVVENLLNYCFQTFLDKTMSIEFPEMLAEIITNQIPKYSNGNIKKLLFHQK
Hepatocyte nuclear factor 4-alpha (Homo sapiens), sequence (P41235 whole entry, looked up, the tested form may be a part): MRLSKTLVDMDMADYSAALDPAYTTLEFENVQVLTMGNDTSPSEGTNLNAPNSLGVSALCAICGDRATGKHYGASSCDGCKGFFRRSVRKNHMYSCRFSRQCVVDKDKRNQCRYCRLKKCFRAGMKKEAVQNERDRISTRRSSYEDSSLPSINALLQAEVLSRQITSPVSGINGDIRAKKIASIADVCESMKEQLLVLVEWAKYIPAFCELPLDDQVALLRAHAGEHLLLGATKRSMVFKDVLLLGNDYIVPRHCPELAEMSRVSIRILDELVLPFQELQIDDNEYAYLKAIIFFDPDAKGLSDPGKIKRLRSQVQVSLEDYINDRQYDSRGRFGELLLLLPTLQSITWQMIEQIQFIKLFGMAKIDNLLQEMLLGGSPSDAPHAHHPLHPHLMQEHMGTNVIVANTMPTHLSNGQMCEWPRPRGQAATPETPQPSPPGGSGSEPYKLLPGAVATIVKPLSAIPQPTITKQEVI
Oxysterols receptor LXR-alpha (Homo sapiens), sequence (Q13133 whole entry, looked up, the tested form may be a part): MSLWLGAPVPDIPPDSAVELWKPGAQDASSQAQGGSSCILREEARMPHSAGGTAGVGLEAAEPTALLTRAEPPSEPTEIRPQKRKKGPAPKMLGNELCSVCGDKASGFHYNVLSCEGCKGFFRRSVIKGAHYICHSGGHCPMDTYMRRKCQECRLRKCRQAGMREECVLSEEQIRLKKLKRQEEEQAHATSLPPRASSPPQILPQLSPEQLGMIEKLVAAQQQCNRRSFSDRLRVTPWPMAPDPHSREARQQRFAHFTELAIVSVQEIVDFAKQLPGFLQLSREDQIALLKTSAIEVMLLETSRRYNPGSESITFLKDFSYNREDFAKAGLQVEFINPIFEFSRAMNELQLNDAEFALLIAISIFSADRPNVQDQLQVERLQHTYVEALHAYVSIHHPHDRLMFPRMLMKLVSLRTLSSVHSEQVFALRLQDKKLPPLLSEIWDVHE
Estrogen-related receptor gamma (Homo sapiens), sequence (P62508 whole entry, looked up, the tested form may be a part): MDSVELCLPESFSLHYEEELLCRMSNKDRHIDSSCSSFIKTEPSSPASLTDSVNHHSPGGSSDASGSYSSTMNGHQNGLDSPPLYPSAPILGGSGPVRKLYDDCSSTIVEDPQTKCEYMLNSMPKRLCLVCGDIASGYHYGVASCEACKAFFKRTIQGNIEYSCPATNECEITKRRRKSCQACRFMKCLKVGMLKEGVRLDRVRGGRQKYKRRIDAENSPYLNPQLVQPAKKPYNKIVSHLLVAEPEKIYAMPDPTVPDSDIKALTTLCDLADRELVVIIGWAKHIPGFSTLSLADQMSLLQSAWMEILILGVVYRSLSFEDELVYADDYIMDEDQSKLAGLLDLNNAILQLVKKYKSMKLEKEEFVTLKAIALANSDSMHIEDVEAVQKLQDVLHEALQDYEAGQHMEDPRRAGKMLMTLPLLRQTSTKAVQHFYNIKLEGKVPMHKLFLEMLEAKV
Transcriptional activator Myb (Homo sapiens), sequence (P10242 whole entry, looked up): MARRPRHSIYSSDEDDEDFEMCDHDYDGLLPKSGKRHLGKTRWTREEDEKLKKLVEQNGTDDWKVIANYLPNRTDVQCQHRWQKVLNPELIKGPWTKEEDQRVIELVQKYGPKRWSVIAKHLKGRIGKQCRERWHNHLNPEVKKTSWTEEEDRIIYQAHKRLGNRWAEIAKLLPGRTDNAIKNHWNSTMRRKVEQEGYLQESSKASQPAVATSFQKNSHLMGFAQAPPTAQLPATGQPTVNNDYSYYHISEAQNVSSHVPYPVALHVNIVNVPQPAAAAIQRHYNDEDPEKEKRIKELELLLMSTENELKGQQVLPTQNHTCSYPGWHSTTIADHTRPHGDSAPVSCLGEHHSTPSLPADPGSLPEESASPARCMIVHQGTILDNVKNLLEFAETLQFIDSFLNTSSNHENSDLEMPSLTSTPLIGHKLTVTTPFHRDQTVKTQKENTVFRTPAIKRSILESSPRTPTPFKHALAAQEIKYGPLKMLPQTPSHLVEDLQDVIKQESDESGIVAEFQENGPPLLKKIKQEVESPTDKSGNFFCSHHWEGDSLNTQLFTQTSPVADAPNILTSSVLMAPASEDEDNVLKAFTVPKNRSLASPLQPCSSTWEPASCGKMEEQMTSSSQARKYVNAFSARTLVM
Nuclear receptor subfamily 4 group A member 2 (Homo sapiens), sequence (P43354 whole entry, looked up, the tested form may be a part): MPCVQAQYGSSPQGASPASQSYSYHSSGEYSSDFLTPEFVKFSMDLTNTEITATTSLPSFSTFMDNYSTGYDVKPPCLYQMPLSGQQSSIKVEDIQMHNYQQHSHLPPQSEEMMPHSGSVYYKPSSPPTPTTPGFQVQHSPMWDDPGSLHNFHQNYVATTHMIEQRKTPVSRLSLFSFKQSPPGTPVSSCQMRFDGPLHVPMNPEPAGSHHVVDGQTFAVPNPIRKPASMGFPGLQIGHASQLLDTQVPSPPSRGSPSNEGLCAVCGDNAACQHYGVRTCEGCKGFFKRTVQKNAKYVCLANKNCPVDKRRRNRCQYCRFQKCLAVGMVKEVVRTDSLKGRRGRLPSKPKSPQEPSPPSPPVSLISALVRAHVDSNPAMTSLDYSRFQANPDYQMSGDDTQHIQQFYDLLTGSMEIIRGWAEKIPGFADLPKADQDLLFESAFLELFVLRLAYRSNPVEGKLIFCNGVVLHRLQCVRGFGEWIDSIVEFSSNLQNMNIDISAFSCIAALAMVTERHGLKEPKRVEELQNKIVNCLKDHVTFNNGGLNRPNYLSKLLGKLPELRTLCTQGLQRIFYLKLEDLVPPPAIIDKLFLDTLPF
Bile acid receptor (Homo sapiens), sequence (Q96RI1 whole entry, looked up, the tested form may be a part): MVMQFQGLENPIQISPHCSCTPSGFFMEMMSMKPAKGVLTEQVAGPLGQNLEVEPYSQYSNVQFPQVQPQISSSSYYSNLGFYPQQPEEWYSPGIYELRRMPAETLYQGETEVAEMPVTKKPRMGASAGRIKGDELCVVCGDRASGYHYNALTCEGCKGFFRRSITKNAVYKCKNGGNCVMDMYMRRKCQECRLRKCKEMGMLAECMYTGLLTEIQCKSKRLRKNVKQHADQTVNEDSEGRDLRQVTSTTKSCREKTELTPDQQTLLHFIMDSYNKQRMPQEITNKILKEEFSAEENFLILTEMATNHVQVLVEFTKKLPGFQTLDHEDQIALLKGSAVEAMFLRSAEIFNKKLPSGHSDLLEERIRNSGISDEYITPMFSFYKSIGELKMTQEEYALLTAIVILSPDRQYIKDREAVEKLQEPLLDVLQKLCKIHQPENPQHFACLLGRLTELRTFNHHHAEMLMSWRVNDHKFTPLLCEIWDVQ
Oxysterols receptor LXR-beta (Homo sapiens), sequence (P55055 whole entry, looked up, the tested form may be a part): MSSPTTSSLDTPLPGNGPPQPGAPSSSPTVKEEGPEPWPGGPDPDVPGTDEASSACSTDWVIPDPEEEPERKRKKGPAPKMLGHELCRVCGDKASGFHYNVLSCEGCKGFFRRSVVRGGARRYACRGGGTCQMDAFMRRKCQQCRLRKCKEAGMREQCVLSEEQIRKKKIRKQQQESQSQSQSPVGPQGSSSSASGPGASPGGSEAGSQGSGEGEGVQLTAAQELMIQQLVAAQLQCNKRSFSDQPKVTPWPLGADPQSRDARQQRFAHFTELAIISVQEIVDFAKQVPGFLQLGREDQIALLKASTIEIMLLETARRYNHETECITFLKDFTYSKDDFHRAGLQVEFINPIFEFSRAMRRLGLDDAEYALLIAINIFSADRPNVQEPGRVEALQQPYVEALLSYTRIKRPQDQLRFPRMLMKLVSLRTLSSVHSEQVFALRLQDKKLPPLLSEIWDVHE

CO[Si](C)(CCC(F)(F)C(F)(F)C(F)(F)C(F)(F)C(F)(F)C(F)(F)F)OC
inactive: [1] | [2] | [3] | [4] | [5]

CN1CN(C)CN(C)C1
inactive: [1] | [2] | [3] | [6] | [7] | [5]

CCC(C)CO (centres undefined)
not listed: [4] | [7]
inactive: all other assays above

Cc1ccc([N+](=O)[O-])c(C)c1
not listed: [3] | [7] | [10]
inactive: all other assays above

FC(F)(F)C(F)(F)C(F)(F)CC1CO1 (centres undefined)
not listed: [4] | [10]
inactive: all other assays above

CSc1ccc(O)cc1C
inactive: [1] | [8] | [2] | [5]

COCCOCCC[Si](C)(O[Si](C)(C)C)O[Si](C)(C)C
active: [5] 19 µM
not listed: [1] | [10]
inactive: all other assays above

OCCCCl
inactive: [1] | [8] | [6] | [10] | [5]

OCC(F)(F)C(F)(F)C(F)(F)C(F)(F)C(F)(F)C(F)(F)C(F)(F)C(F)(F)CO
active: [9] 10.5 µM
not listed: [1]
inactive: all other assays above

CCOC(=O)CC(=O)C(F)(F)C(F)(F)F
not listed: [6] | [7] | [10]
inactive: all other assays above

C[C@]12CC[C@H]3C(=CCc4cc(O)ccc43)[C@@H]1CCC2=O
not listed: [1]
inactive: all other assays above

CCCCCCCCCCCCCCCCC
not listed: [7] | [8] | [10]
inactive: all other assays above

C[Si](Cl)(Cl)CCC(F)(F)C(F)(F)C(F)(F)C(F)(F)C(F)(F)C(F)(F)F
not listed: [1]
inactive: all other assays above

C=C(C)CCCC
inactive: [1] | [8] | [2] | [9] | [5]

CNS(=O)(=O)C(F)(F)C(F)(F)C(F)(F)C(F)(F)C(F)(F)C(F)(F)C(F)(F)C(F)(F)F
not listed: [6] | [8] | [10]
inactive: all other assays above

Cc1ccc(O)c(-n2nc3ccccc3n2)c1
not listed: [4] | [10]
inactive: all other assays above

C=C(C)C(=O)OCC(F)(F)C(F)(F)C(F)(F)C(F)F
not listed: [1]
inactive: all other assays above

CCOCN(C(=O)CS(=O)(=O)O)c1c(C)cccc1CC
not listed: [1]
inactive: all other assays above

OCCCC(F)(F)C(F)(F)C(F)(F)C(F)(F)C(F)(F)C(F)(F)C(F)(F)C(F)(F)F
not listed: [10]
inactive: all other assays above

CCOC(=O)C1CC(=O)C(=C(O)C2CC2)C(=O)C1 (centres undefined)
inactive: [1] | [2] | [3] | [6] | [5]

O=C(O)CCC(F)(F)C(F)(F)C(F)(F)F
not listed: [8]
inactive: all other assays above

O=S(=O)(OCC(F)(F)F)C(F)(F)C(F)(F)C(F)(F)C(F)(F)F
active: [10] 65.2 µM
not listed: [3]
inactive: all other assays above

CC(C)CC=C(C=O)c1ccccc1
inactive: [1] | [8] | [2] | [7] | [10] | [5]

C=CC(=O)OCC(F)(F)C(F)(F)C(F)(F)COC(=O)C=C
not listed: [7] | [9]
inactive: all other assays above

Nc1c(Br)cc([N+](=O)[O-])cc1Br
not listed: [3] | [10]
inactive: all other assays above

CCOC(=O)CCC(C)=O
inactive: [1] | [2] | [9] | [3] | [5]

Cc1ccc2c(c1)OCC(=O)CO2
not listed: [4] | [6] | [7]
inactive: all other assays above

NC(=O)C(F)(F)C(F)(F)C(F)(F)F
not listed: [7] | [9]
inactive: all other assays above

CCCCCCCC/C=C\CCCCCCCC(=O)OCC(O)CO (centres undefined)
not listed: [3] | [4] | [9]
inactive: all other assays above

O=C(O)C(F)(F)C(F)(F)C(F)(F)OC(F)(F)F
not listed: [7]
inactive: all other assays above

O=C(Cl)C(F)(F)C(F)(F)C(F)(F)C(F)(F)C(F)(F)C(F)(F)F
not listed: [1]
inactive: all other assays above

Reference: PubChem BioAssay (EPA / NIEHS)
